Measured values taken from PubChem BioAssay AID1159580 (chemical genetic matrix, 2015).
Where “and” joins values, the source holds several entries; their conditions need not be identical. Identical values can stand only once. Hit rate of the full screen: of about 5,500 compounds, about 2,000 (36%) were called active. Another 18% or so got no clear call; they are omitted. No stated cut-off is given here; in the data, active means normalized growth mostly below about 0.91 (no sharp cut-off); inconclusive means no clear call, values can overlap the other calls; inactive means mostly above about 0.92. The list shows a part of the results.

Experiment: chemical genetic growth profiling, strain panel (AID 1159580);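 further: tested at 20 µM; growth read once vehicle control cultures reached saturation at 30 °C; 1 = growth at the plate median or of vehicle wells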
Conditions: S. cerevisiae deletion strains, growth OD

Measured: normalized growth

CCC[C@H](N[C@@H](C)C(=O)N1[C@H](C(=O)O)C[C@@H]2CCCC[C@@H]21)C(=O)OCC
inactive: locus YAL013W, strain DEP1, stronger effect = lower value 1.01 | locus YAL021C, strain ccr4, stronger effect = lower value 1.01 | locus YAL026C, strain drs2, stronger effect = lower value 1.01 | locus YAL030W, strain snc1, stronger effect = lower value 1.02 | locus YBL061C, strain skt5, stronger effect = lower value 1.01 | locus YBR009C, strain hhf1, stronger effect = lower value 1.01 | locus YBR021W, strain FUR4, stronger effect = lower value 1.03 | locus YBR023C, strain chs3, stronger effect = lower value 1.02 | locus YBR171W, strain sec66, stronger effect = lower value 1.02 | locus YBR229C, strain ROT2, stronger effect = lower value 1 | locus YBR231C, strain swc5, stronger effect = lower value 1.02 | locus YBR279W, strain paf1, stronger effect = lower value 1.01 | locus YCL011C, strain gbp2, stronger effect = lower value 1.01 | locus YCL016C, strain dcc1, stronger effect = lower value 1.01 | locus YCL029C, strain bik1, stronger effect = lower value 1.04 | locus YCL069W, strain vba3, stronger effect = lower value 1.02 | locus YCR088W, strain abp1, stronger effect = lower value 1.02 | locus YDL005C, strain med2, stronger effect = lower value 1.01 | locus YDL035C, strain GPR1, stronger effect = lower value 1.01 | locus YDL040C, strain nat1, stronger effect = lower value 1.01 | locus YDL074C, strain BRE1, stronger effect = lower value 1.02 | locus YDL101C, strain DUN1, stronger effect = lower value 1.01 | locus YDL134C, strain PPH21, stronger effect = lower value 1.01 | locus YDL185W, strain tfp1, stronger effect = lower value 1.02 | locus YDL192W, strain arf1, stronger effect = lower value 1.02 | locus YDR001C, strain nth1, stronger effect = lower value 1.01 | locus YDR069C, strain doa4, stronger effect = lower value 1.03 | locus YDR101C, strain arx1, stronger effect = lower value 1.01 | locus YDR137W, strain rgp1, stronger effect = lower value 0.99 | locus YDR150W, strain NUM1, stronger effect = lower value 1.02 | locus YDR159W, strain sac3, stronger effect = lower value 1.02 | locus YDR162C, strain NBP2, stronger effect = lower value 1.01 | locus YDR195W, strain ref2 1.04 | locus YDR297W, strain sur2, stronger effect = lower value 1.02 | locus YDR318W, strain mcm21, stronger effect = lower value 1.02 | locus YDR334W, strain swr1, stronger effect = lower value 1.01 | locus YDR335W, strain msn5, stronger effect = lower value 1.01 | locus YDR388W, stronger effect = lower value 1.03 | locus YDR392W, strain spt3, stronger effect = lower value 0.981 | locus YDR502C, strain sam2, stronger effect = lower value 1.01 | locus YEL003W, strain gim4, stronger effect = lower value 1.01 | locus YEL037C, strain rad23, stronger effect = lower value 1.02 | locus YEL061C, strain CIN8 (second series), stronger effect = lower value 1.01 | locus YEL061C, strain CIN8, stronger effect = lower value 1 | locus YER015W, strain faa2, stronger effect = lower value 1.01 | locus YER016W, strain bim1, stronger effect = lower value 1.02 | locus YER110C, stronger effect = lower value 1.02 | locus YER111C, strain swi4, stronger effect = lower value 1.02 | locus YER155C, strain BEM2 (second series), stronger effect = lower value 1.05 | locus YER155C, strain BEM2, stronger effect = lower value 1 | locus YER167W, strain BCK2, stronger effect = lower value 1.02 | locus YFR010W, strain ubp6, stronger effect = lower value 1.03 | locus YGL078C, strain dbp3, stronger effect = lower value 1.02 | locus YGL086W, strain mad1, stronger effect = lower value 1.02 | locus YGL167C, strain pmr1, stronger effect = lower value 1.02 | locus YGL173C, strain kem1, stronger effect = lower value 1.01 | locus YGL227W, strain vid30, stronger effect = lower value 1.02 | locus YGL240W, strain doc1, stronger effect = lower value 1.03 | locus YGL248W, strain PDE1, stronger effect = lower value 1.01 | locus YGL253W, strain hxk2, stronger effect = lower value 1.02 | locus YGR078C, strain PAC10, stronger effect = lower value 1.02 | locus YGR135W, strain pre9, stronger effect = lower value 1.01 | locus YGR229C, strain SMI1, stronger effect = lower value 1.02 | locus YGR252W, strain gcn5, stronger effect = lower value 1.01 | locus YHR013C, strain ard1, stronger effect = lower value 1.02 | locus YHR027C, strain rpn1, stronger effect = lower value 1.02 | locus YHR030C, strain SLT2, stronger effect = lower value 1.01 and 1 | locus YHR079C, strain IRE1 (second series), stronger effect = lower value 1.01 | locus YHR079C, strain IRE1, stronger effect = lower value 0.993 | locus YHR094C, strain hxt1, stronger effect = lower value 1.02 | locus YHR129C, strain ARP1, stronger effect = lower value 1.01 | locus YHR142W, strain chs7, stronger effect = lower value 1.03 | locus YHR200W, strain rpn10, stronger effect = lower value 1.03 | locus YIL066C, strain RNR3, stronger effect = lower value 1.02 | locus YIL073C, strain SPO22, stronger effect = lower value 1.03 | locus YIL125W, strain kgd1, stronger effect = lower value 1.02 | locus YIR030C, strain dcg1, stronger effect = lower value 1.01 | locus YJL092W, strain hpr5, stronger effect = lower value 1.01 | locus YJL095W, strain BCK1 (second series), stronger effect = lower value 1.02 | locus YJL095W, strain BCK1, stronger effect = lower value 1.01 and 1 | locus YJL115W, strain asf1, stronger effect = lower value 1.02 | locus YJL129C, strain trk1, stronger effect = lower value 1.01 | locus YJL134W, strain LCB3, stronger effect = lower value 1.02 | locus YJL154C, strain vps35, stronger effect = lower value 1.01 | locus YJL164C, strain tpk1, stronger effect = lower value 1.01 | locus YJL166W, strain qcr8, stronger effect = lower value 1.04 | locus YJL168C, strain set2, stronger effect = lower value 1.02 | locus YJL187C, strain SWE1 (second series), stronger effect = lower value 1.01 | locus YJL187C, strain SWE1, stronger effect = lower value 1.01 | locus YJR043C, strain POL32, stronger effect = lower value 1.01 | locus YJR066W, strain TOR1, stronger effect = lower value 0.96
